Test [1] can be described thus: NCI Yeast Anticancer Drug Screen. Data for the rad50 strain (AID 155).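 Further: 0% = growth of vehicle-only cultures of the same strain.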 To be noted: S. cerevisiae rad50 strain growth inhibition; at 50.0 µM; active compounds read high. The gist of the method:
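Genetically altered yeast (DNA repair pathway); compound treatment; growth inhibition vs vehicle ctrl.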

A short description of test [2]: NCI Yeast Anticancer Drug Screen. Data for the mec2-1 strain (AID 157). To be noted: S. cerevisiae mec2-1 strain, at 50.0 µM, active compounds read high. The gist of the method: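 mec2-1 yeast strain, carrying an alteration in DNA damage repair or cell cycle control, was exposed to compounds; growth inhibition was measured relative to vehicle-treated controls.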
Test [3] in a line: NCI Yeast Anticancer Drug Screen. Data for the sgs1 mgt1 strain (AID 161).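 Further: 0% = growth of cultures given vehicle only.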 To be noted: S. cerevisiae sgs1 mgt1 strain, at 50.0 µM, active compounds read high. The gist of the method: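 Growth of a repair-deficient yeast mutant was monitored after compound treatment and expressed as inhibition relative to vehicle-treated cultures.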
Test [4] is described as follows: NCI Yeast Anticancer Drug Screen. Data for the cln2 rad14 strain (AID 165).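 Further: 0% = growth equal to vehicle treated cultures.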 To be noted: S. cerevisiae cln2 rad14 strain, at 50.0 µM, active compounds read high. The gist of the method: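 Yeast carrying cln2 and rad14 alterations (cell cycle control and DNA damage repair) were exposed to compounds. Growth inhibition was measured against vehicle-treated controls.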
Test [5] in a line: NCI Yeast Anticancer Drug Screen. Data for the bub3 strain (AID 167). To be noted: S. cerevisiae bub3 mutant strain, at 50.0 µM, active compounds read high. The gist of the method: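 Yeast carrying a defined mutation is treated with each compound, and growth is compared with that of vehicle-exposed cells to give inhibition.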
Test [6] can be described thus: NCI Yeast Anticancer Drug Screen. Data for the mlh1 rad18 strain (AID 175). To be noted: S. cerevisiae mlh1 rad18 strain growth inhibition; at 50.0 µM; active compounds read high. In short, it runs like this:
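Growth inhibition of the yeast strain was measured after compound exposure and expressed relative to vehicle-treated controls. The strain carries defined defects in DNA damage repair.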

The structures appear in SMILES notation. The panel holds about 79,000 compounds, 15% with a hit somewhere; the sample as a whole holds those more often. A number with no mark means an inactive call. Activity calls are given as the source filed them. No stated cut-off is given here; in the data, active means growth inhibition above about 70%; inactive means the rest.

Take `Cn1c[n+](C)nn1`: the growth inhibition is -2.75% in test [1]; -12.8% in test [2]; -1.3% in test [3]; -29.1% in test [4]; -3.25% in test [5]; -18.2% in test [6].

Take `CC1=C(C)C(=O)O[C@@H]([C@](C)(O)[C@]2(O)CC[C@@]3(O)[C@@H]4C[C@H](O)[C@]5(O)[C@@H](O)C=CC(=O)[C@]5(C)[C@H]4CC[C@]23C)C1`: the growth inhibition in test [1] is 21.9%; in test [2], 11.2%; in test [3], 7.1%; in test [4], 23.2%; in test [5], 9.5%; in test [6], -52.8%.

With `CN(C)P(=O)(N(C)C)N(C)C.[CH3][Sn]([CH3])([Cl])[Cl]`, the growth inhibition in test [1] was 5.75%; in test [2] it was -1.2%; in test [3], 52.4%; in test [4] it was 49.9%; in test [5], 63.8%; in test [6] it was 82.2% (active).

Consider `COc1cc2c(c(OC)c1O)-c1ccc(OC)c(=O)cc1[C@@H](NC(=O)C(F)(F)F)CC2`, for which the growth inhibition in test [1] is 14.5%; in test [2], 28.3%; in test [3], -3.25%; in test [4] it was 15.7%; in test [5] it was 7.9%; in test [6], 11.3%.

Take `CNC(=O)C(Cl)Cl`: the growth inhibition in test [1] is 12.8%; in test [2], 4.85%; in test [3] it was 11.7%; in test [4], 0.95%; in test [5], -8.1%; in test [6] it was 6.15%.

`CC(C)(O)[C@H]1[C@@H]2OC(=O)[C@H]1[C@]1(O)C[C@H]3OC34C(=O)O[C@H]2[C@@]41C` (stereo not given in full) (tested in a mixture with another compound): the growth inhibition in test [1] was 1.05%; in test [2] it was -12.8%; in test [3], 19.6%; in test [4], -9.25%; in test [5] it was -12.4%; in test [6], -65.3%.

For the compound `COc1cc2c3c(c1OC)Oc1ccc(cc1)CC1c4c(cc(OC)c(OC)c4Oc4ccc(cc4)CC3N(C)CC2)CCN1C` (stereo not given), the growth inhibition in test [1] is 2.75%; in test [2], 11.9%; in test [3], -11.3%; in test [4], -8%; in test [5], -13.6%; in test [6], -3.65%.

Take `O=[N+]([O-])c1ccc(OCCOCCOc2ccc(S(=O)(=O)F)cc2)c(Cl)c1`: the growth inhibition in test [1] was 56.2%; in test [2], 15.4%; in test [3] it was 21.8%; in test [4] it was 29.6%; in test [5] it was 45.4%; in test [6], 56.5%.

Take `Cc1cccc(CCl)c1`: the growth inhibition was -7.05% in test [1]; -46.3% in test [2]; -23.3% in test [3]; -0.45% in test [4]; -40.9% in test [5]; -23.4% in test [6].

`COc1ccc2c(c1)C13CCCCC1C(C2)[N+](C)([O-])CC3` (stereo not given): the growth inhibition is -6.8% in test [1]; -19.1% in test [2]; 6.35% in test [3]; -38.1% in test [4]; -10.9% in test [5]; 4.95% in test [6].

Regarding `C[Se]c1ncnc2c1c(C#N)cn2C1OC(CO)C(O)C1O` (stereo not given), the growth inhibition in test [1] is 0.75%; in test [2], 14.3%; in test [3] it was -3.3%; in test [4], -13.5%; in test [5] it was 1.45%; in test [6], 2.65%.

For the compound `O=S(c1ccc(Cl)cc1)c1ccc(Cl)cc1`, the growth inhibition was 1.55% in test [1]; 17.9% in test [2]; 33.5% in test [3]; -66.2% in test [4]; 13.6% in test [5]; 19.1% in test [6].

As to `Brc1ccc(-c2csc3c4ccccc4cc[n+]23)cc1`, the growth inhibition in test [1] is 14.6%; in test [2], -3.25%; in test [3], 12.2%; in test [4], -2.45%; in test [5], 21.8%; in test [6], -1.75%.

`C=C1[C@@H](C)[C@H]2[C@H](Cc3ccccc3)NC(=O)[C@]23OC(=O)/C=C/[C@H](O)CCC[C@@H](C)C/C=C/[C@H]3[C@@H]1O`: the growth inhibition is 53.4% in test [1]; 25.8% in test [2]; 24.6% in test [3]; 39% in test [4]; 58.8% in test [5]; 58.5% in test [6].

Consider `CN(C)CCCNc1c2c(nc3ccc(Cl)cc13)CCCC2`, for which the growth inhibition in test [1] was -1.2%; in test [2], -20.4%; in test [3], -31.8%; in test [4], 6.6%; in test [5] it was 9.15%; in test [6] it was -7.3%.

As to `Fc1ccc(N=C=S)cc1`, the growth inhibition in test [1] is -28.1%; in test [2], -20.2%; in test [3] it was -24.1%; in test [4] it was -9.8%; in test [5], -6.2%; in test [6], 2.2%.

With `O=C(O)Cc1ccc(O)c(O)c1.[Pt].c1ccc([PH+](c2ccccc2)c2ccccc2)cc1.c1ccc([PH+](c2ccccc2)c2ccccc2)cc1`, the growth inhibition is 43.2% in test [1]; 33.9% in test [2]; 37.8% in test [3]; 42.5% in test [4]; 26.5% in test [5]; 63.9% in test [6].

Consider `c1cc2c(cc1NC1=NCCO1)CCC2`, for which the growth inhibition is 3.65% in test [1]; 4.65% in test [2]; 2.75% in test [3]; -31.6% in test [4]; 8.6% in test [5]; -0.65% in test [6].

Regarding `Clc1ccc(N=P(c2ccccc2)(c2ccccc2)c2ccccc2)cc1.[Cl][Cd][Cl]`, the growth inhibition in test [1] was 95% (active); in test [2], 71% (active); in test [3] it was 81.8% (active); in test [4] it was 75.9% (active); in test [5] it was 64.2%; in test [6], 69%.

Take `CCCOC(=O)c1ccccc1N`: the growth inhibition in test [1] is 6.05%; in test [2], -1.25%; in test [3], -1.55%; in test [4], -16.9%; in test [5] it was -4.75%; in test [6], -19.4%.

The values above are taken from PubChem BioAssay (NCI).
